Laboratory results published in PubChem BioAssay (Tox21).
Where “and” joins values, the source holds several entries; their conditions need not be identical. Equal entries are not always repeated. Results filed as inconclusive are left out. Some structures have more than one record in an assay (separate samples or runs), and their calls can disagree. Calls of active or inactive are those of the source. Unless noted, calls come from the whole dose curve.

Assays:
[1] = Nuclear factor erythroid 2-related factor 2/antioxidant responsive element (Nrf2/ARE) small molecule agonists: qHTS cell viability counter screen in human keratinocytes (AID 1919968; active = well fitted curve in the direction sought with a large enough effect in the repeat runs; an effect the other way counts as inactive or inconclusive; note: nearly all actives have a fitted effect of over 55% in size; note: potency is the fitted concentration of half-maximal effect)
In short: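 Measured as CellTiter-Fluor fluorescence, this readout tracks cytotoxicity in the same wells as the ARE-luciferase screen. HaCaT reporter cells (1,500/well) received compounds after a 5 h pre-incubation and were exposed for 23 h.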

[2] = biological target: Gonadotropin-releasing hormone receptor (Homo sapiens) (UniProt P30968); assay: Human gonadotropin-releasing hormone receptor (GnRHR) small molecule agonists, calcium flux assay in GnRHR-HEK293 cells (AID 1920063); note: nearly all actives have a fitted effect of over 35% in size
In short: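 Fluorescence kinetics (480 nm excitation, 540 nm emission; 3 min, 1 s steps) report calcium mobilisation in human GnRHR-HEK293 cells in agonist mode. Dye incubation: 1 h, 37 C.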

[3] = biological target: KiSS-1 receptor (Homo sapiens) (UniProt Q969F8); assay: Human kisspeptin (KISS1R) small molecule agonists, calcium flux assay in KISS1R-HEK293 cells (AID 1920064; active = well fitted curve in the direction sought with a large enough effect in the repeat runs; an effect the other way counts as inactive or inconclusive)
In short: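 Measures KISS1R agonism through calcium-sensitive dye fluorescence in stably transfected HEK293 cells, read for 3 min after pin-tool compound delivery; 15-point titrations in triplicate.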

[4] = G protein-coupled receptor (GPCR) small molecule agonists, calcium flux assay: HEK293 wild type cell line counter screen (AID 1920065)
In short: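 Readout: fluorescence at 480 nm excitation/540 nm emission, sampled at 1 s intervals for 3 min. Cells had been cultured 18 h, then dye-loaded 1 h at 37 C before compound or ATP addition.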

[5] = p53 small molecule agonists, cell-based qHTS assay with human liver microsomes (AID 1963577);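 note: p53 response element beta-lactamase reporter cells with liver microsomes plus NADPH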
In short: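 In this qHTS, p53 response-element beta-lactamase cells receive test compound together with a microsome/NADPH activating system (0.5 mg/mL final each) and are incubated 16 h at 37 C before LiveBLAzer fluorescence detection.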

[6] = p53 small molecule agonists, cell-based qHTS assay with rat liver microsomes (AID 1963578)
In short: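 Agonist mode in p53RE-bla reporter cells, with compounds co-incubated 16 h at 37 C alongside 0.5 mg/mL rat liver microsomes and 0.5 mg/mL NADPH (final), followed by a 2 h LiveBLAzer detection step.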

[7] = p53 small molecule agonists, cell-based qHTS assay with human liver microsomes: qHTS cell viability counter screen (AID 1963579); note: nearly all actives have a fitted effect of over 45% in size; note: potency is the fitted concentration of half-maximal effect
In short: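 Metabolically activated exposure: compounds, human liver microsomes and NADPH (0.5 mg/mL final apiece) were added to p53RE-bla cells seeded 5 h earlier, left 16 h at 37 C, and then assessed for viability by CellTiter-Glo luminescence.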

[8] = p53 small molecule agonists, cell-based qHTS assay with rat liver microsomes: qHTS cell viability counter screen (AID 1963580); note: nearly all actives have a fitted effect of over 45% in size
In short: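 In HCT-116 cells carrying a p53 response element-bla reporter, compounds were metabolically activated in situ by rat liver microsomes with NADPH over 16 h. Cell ATP content then served as the cytotoxicity measure.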

[9] = p53 small molecule agonists, cell-based qHTS assay: qHTS cell viability counter screen (AID 1963581); note: nearly all actives have a fitted effect of over 45% in size; note: potency is the fitted concentration of half-maximal effect
In short: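 In the same plates used for the p53 bla reporter, HCT-116 cells given compounds for 16 h at 37 C received CellTiter-Glo; luminescence was recorded 30 min later at room temperature.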

[10] = p53 small molecule agonists, cell-based qHTS assay (AID 1963582; active = well fitted activation curve with a large enough effect in the signal ratio in the repeat runs, not every such curve was filed as active; the % refers to the signal ratio)
In short: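 Compounds are pin-transferred in DMSO onto p53RE-bla cells and incubated 16 h at 37 C. The B/G FRET beta-lactamase substrate is then applied for 2 h at RT and fluorescence recorded.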

[11] = biological target: 5-hydroxytryptamine receptor 2A (Homo sapiens) (UniProt P28223); assay: 5-hydroxytryptamine receptor 2A (HTR2A) small molecule antagonists, cell-based qHTS assay (AID 1963586); note: nearly all actives have a fitted effect of over 45% in size
In short: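 Antagonist-mode intracellular calcium assay: DOI (4 nM) added after 5 min compound pre-incubation at room temperature to dye-loaded HTR2A-CHO cells. Fluorescence followed for 3 min, sampled every second.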

[12] = biological target: Muscarinic acetylcholine receptor M1 (Homo sapiens) (UniProt P11229); assay: Cholinergic receptor muscarinic 1 (CHRM1) small molecule antagonists, cell-based qHTS assay (AID 1963588); note: nearly all actives have a fitted effect of over 40% in size
In short: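 CHRM1-CHO calcium-flux assay, antagonist mode. Cells were seeded 18 h, dye-loaded 1 h at 37 C and given compound for 5 min at RT, then acetylcholine was added at 50nM. FDSS fluorescence was read 3 min; 15 concentrations, three runs.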

[13] = biological target: Muscarinic acetylcholine receptor M1 (Homo sapiens) (UniProt P11229); assay: Cholinergic receptor muscarinic 1 (CHRM1) small molecule agonists, cell-based qHTS assay (AID 1963589); note: nearly all actives have a fitted effect of over 35% in size
In short: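 Each compound was tested at 15 concentrations across three independent runs on dye-loaded CHO cells stably expressing human CHRM1, reading intracellular calcium fluorescence kinetically at 1 sec intervals.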

[14] = biological target: Beta-2 adrenergic receptor (Homo sapiens) (UniProt P07550); assay: Adrenergic beta2 receptor (ADRB2) small molecule antagonists, cell-based qHTS assay (AID 1963592); note: series mostly up to about 92 µM; nearly all actives have a fitted effect of over 50% in size
In short: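 Cells (CHO, stable ADRB2 overexpression) incubated 18-20hr at 37C; compounds added from DMSO; agonist mix (1nM isoproterenol, 100uM IBMX, 25uM Ro-20-1724) added; 0.5hr RT; d2-cAMP and anti-cAMP-cryptate added; 1hr RT; 665/615 nm read.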

[15] = biological target: D(2) dopamine receptor (Homo sapiens) (UniProt P14416); assay: Dopamine D2 receptor (DRD2) small molecule agonists, cell-based qHTS assay (AID 1963594); note: nearly all actives have a fitted effect of over 35% in size
In short: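 HEK293 cells stably expressing DRD2 were cultured 24 h at 37 C, then given Ro20-1724 (0.1 mM final) and compounds for 10 min at room temperature. NKH477 (200nM) was then added for 30 min. cAMP was read by HTRF.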

[16] = biological target: 5-hydroxytryptamine receptor 2A (Homo sapiens) (UniProt P28223); assay: 5-hydroxytryptamine receptor 2A (HTR2A) small molecule agonists, cell-based qHTS assay (AID 1963587); note: nearly all actives have a fitted effect of over 30% in size
In short: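 HTR2A-CHO cells, plated 18 h at 37 C/5% CO2, dye-loaded 1 h at 37 C; compounds in DMSO added by pin tool (agonist mode). Intracellular calcium flux read as kinetic fluorescence on FDSS over 2 min at 1 s intervals.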

[17] = cAMP Responsive Elements (CRE) small molecule agonists, cell-based qHTS assay (AID 1963590)
In short: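 Cell line: CRE-bla HEK 293T; medium DMEM/10% dialyzed FBS/0.1 mM NEAA/1 mM pyruvate/25 mM HEPES; 3 h compound exposure; beta-lactamase FRET readout after 2 h substrate loading at RT.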

[18] = cAMP Responsive Elements (CRE) small molecule antagonists, cell-based qHTS assay (AID 1963591; active = well fitted inhibition curve with a large enough effect in the signal ratio in the repeat runs, not every such curve was filed as active; the % refers to the signal ratio)
In short: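 Inhibition of NKH477-driven (0.25 uM final) CRE-beta-lactamase signal in HEK293T cells, 3 h compound exposure at 37 °C, detected by FRET substrate fluorescence.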

[19] = biological target: Beta-2 adrenergic receptor (Homo sapiens) (UniProt P07550); assay: Adrenergic beta2 receptor (ADRB2) small molecule agonists, cell-based qHTS assay (AID 1963593);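 note: CHO cells stably overexpressing human ADRB2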
In short: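 CHO cells stably over-expressing ADRB2 were plated overnight at 37C, then dosed with compounds plus a stimulation mix containing 100uM IBMX and 25uM Ro-20-1724 for 0.5hr at room temperature. cAMP was measured by HTRF competition, 1hr.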

[20] = biological target: D(2) dopamine receptor (Homo sapiens) (UniProt P14416); assay: Dopamine D2 receptor (DRD2) small molecule antagonists, cell-based qHTS assay (AID 1963595; active = well fitted inhibition curve with a large enough effect in the signal ratio in the repeat runs, with a control signal flat; the % refers to the signal ratio)
In short: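 Antagonism was scored as restored cAMP in HEK293-DRD2 cells. These cells were stimulated with 200 nM NKH477 and 12 nM quinpirole for 30 min at room temperature, in the presence of 0.1 mM Ro20-1724.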

Measured: Potency

Chain of Muscarinic acetylcholine receptor M1 (Homo sapiens) (P11229 whole entry, looked up): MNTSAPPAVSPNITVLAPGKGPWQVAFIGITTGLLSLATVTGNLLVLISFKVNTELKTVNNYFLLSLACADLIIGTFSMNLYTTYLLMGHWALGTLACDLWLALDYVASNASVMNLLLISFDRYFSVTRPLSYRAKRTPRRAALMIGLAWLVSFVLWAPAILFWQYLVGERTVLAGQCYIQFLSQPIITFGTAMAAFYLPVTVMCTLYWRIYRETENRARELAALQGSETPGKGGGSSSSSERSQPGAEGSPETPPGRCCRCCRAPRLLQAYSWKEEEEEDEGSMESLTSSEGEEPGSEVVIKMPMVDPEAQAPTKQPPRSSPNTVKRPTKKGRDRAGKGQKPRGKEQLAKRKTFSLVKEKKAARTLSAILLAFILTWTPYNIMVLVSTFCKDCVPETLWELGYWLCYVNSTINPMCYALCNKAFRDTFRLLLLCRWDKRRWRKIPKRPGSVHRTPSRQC
Chain of Gonadotropin-releasing hormone receptor (Homo sapiens) (P30968 whole entry, looked up): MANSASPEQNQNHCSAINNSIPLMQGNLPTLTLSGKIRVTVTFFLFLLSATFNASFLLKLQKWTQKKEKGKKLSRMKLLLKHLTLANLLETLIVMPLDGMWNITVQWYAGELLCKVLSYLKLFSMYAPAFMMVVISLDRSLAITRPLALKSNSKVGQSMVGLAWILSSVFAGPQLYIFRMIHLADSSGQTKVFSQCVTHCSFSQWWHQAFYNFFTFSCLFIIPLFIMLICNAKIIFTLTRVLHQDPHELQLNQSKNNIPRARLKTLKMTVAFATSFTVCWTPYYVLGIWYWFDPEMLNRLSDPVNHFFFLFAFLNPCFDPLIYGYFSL
Chain of 5-hydroxytryptamine receptor 2A (Homo sapiens) (P28223 whole entry, looked up): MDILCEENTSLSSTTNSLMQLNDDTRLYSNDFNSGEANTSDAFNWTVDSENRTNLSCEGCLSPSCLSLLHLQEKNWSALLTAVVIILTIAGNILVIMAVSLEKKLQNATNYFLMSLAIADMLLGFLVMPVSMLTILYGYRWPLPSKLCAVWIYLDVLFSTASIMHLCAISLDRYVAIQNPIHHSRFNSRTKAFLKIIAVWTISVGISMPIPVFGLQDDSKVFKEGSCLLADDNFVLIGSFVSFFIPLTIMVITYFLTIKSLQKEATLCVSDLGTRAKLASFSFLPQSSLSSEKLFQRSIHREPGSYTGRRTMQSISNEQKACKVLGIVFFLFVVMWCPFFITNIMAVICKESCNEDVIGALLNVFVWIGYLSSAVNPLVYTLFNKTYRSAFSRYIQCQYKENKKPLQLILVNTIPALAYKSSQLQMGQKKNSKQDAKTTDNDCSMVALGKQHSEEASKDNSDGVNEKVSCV
Chain of Beta-2 adrenergic receptor (Homo sapiens) (P07550 whole entry, looked up): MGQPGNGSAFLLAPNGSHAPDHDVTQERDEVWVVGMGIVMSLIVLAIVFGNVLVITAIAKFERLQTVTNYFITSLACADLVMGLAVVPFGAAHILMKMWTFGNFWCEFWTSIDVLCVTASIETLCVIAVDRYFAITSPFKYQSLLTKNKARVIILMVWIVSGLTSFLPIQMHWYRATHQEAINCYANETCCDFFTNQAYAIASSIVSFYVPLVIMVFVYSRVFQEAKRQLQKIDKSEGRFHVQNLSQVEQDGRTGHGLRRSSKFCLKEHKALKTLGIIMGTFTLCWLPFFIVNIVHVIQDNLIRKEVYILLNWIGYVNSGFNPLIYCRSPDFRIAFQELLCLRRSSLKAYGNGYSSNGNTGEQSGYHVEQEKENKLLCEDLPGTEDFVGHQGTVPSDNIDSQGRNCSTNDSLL
Chain of KiSS-1 receptor (Homo sapiens) (Q969F8 whole entry, looked up): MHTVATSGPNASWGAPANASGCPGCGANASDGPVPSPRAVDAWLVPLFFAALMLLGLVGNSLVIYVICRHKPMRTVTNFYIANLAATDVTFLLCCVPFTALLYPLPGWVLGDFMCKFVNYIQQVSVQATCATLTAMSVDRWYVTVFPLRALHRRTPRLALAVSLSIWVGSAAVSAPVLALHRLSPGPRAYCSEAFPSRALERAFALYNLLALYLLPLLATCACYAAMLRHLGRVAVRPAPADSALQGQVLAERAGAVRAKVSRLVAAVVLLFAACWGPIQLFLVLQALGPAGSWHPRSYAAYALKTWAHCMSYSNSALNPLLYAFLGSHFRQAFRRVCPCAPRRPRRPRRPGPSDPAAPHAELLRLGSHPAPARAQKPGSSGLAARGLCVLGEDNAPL
Chain of D(2) dopamine receptor (Homo sapiens) (P14416 whole entry, looked up): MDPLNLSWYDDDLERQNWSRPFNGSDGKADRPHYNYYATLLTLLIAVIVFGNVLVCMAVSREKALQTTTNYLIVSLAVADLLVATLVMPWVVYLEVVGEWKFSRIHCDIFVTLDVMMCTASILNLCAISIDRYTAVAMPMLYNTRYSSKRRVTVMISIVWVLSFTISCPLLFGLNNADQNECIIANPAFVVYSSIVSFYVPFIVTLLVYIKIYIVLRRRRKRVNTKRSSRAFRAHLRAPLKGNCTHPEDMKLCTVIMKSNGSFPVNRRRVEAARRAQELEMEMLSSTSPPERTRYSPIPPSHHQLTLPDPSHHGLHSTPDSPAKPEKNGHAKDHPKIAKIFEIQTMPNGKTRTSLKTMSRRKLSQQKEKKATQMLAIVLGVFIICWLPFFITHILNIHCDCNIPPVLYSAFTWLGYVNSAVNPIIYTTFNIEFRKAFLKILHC

C=C1C[C@H]2[C@@H]3C=C(C)C4=CC(=O)CC[C@]4(C)[C@H]3CC[C@]2(C)[C@@]1(OC(C)=O)C(C)=O
not listed: [16] | [17] | [18] | [19] | [20]
inactive: all other assays above

Nc1ccc(NCCO)c([N+](=O)[O-])c1
not listed: [12] | [14] | [15] | [19] | [20]
inactive: all other assays above

N#Cc1ccc(C2CCCc3cncn32)cc1 (centres undefined)
not listed: [9] | [10]
inactive: all other assays above

CC(=O)N[C@H]1[C@H]([C@H](O)[C@H](O)CO)OC(C(=O)O)=C[C@@H]1N=C(N)N
not listed: [11] | [13] | [18] | [19]
inactive: all other assays above

O=C(c1ccc(OCCN2CCCCC2)cc1)c1c(-c2ccc(O)cc2)sc2cc(O)ccc12
45.8 µM (active) and inactive: [7]
active: [1] 34.4 µM and 30.6 µM
36.4 µM (active) and inactive: [9]
not listed: [11] | [12] | [13] | [16] | [17] | [18] | [19]
inactive: all other assays above

NCCNCCNCCN
not listed: [11]
inactive: all other assays above

CCCN[C@H]1CCc2nc(N)sc2C1
not listed: [15] | [16] | [17]
inactive: all other assays above

O
not listed: [11] | [12] | [13] | [16]
inactive: all other assays above
